# tim23-1 inh = growth inhibitors of tim23-1 mutant yeast, primary screen, luminescence, uHTS; inhibition, % at 20 µM; 330,000 tested, 1.3% active; S. cerevisiae tim23-1 growth, BacTiter-Glo luminescence, 24 h;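 active means growth inhibition of the mutant yeast at or above 50%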;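 further: temperature-sensitive mutant grown at 25 °C; plate controls were DMSO-treated mutant yeast for no effect and medium wells lacking yeast for full effect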
# V-ATPase pHluor = regulators of yeast V-ATPase proton pumping, primary screen, pHLuorin cytosolic pH fluorescence. S. cerevisiae. response, % at 10 µM. 350,000 tested, 0.37% active. AID 504577, 2011; in the data active means response mostly above about 7.3%, no sharp cut-off; inactive means mostly below about 5.4%; further: actives read high
# tim10-1 inh = growth inhibitors of tim10-1 mutant yeast, primary screen, luminescence, uHTS; 330,000 tested, 2.2% active; S. cerevisiae tim10-1 ts strain growth, BacTiter-Glo, 24 h; AID 463190, 2010; inhibition, % at 20 µM;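 active means inhibition of at least 40%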;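 further: mutant grown at 25 °C; 0% = DMSO wells with yeast and 100% = wells holding no yeast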
# NALP1 inh = NALP1 inflammasome inhibitors in reconstituted yeast, colorimetric, S. cerevisiae, triplicate retest; inhibition, % at 10 µM; AID 2071, 2009; 280,000 tested, 0.61% active; S. cerevisiae NALP1/ASC/caspase-1 growth, X-gal OD620, 72 h; in the data active means inhibition mostly above about 24%, no sharp cut-off; inactive means mostly below about 32%
# NALP3 yeast inh = NALP3 inflammasome inhibitors in reconstituted yeast, primary screen, luminescence, uHTS. Yeast reconstituted NLRP3/ASC/caspase-1, beta-gal luminescence, 24 h. inhibition, % at 10 µM. 330,000 tested, 0.39% active;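 active means inhibition of 50% or more; inactive means inhibition below 50%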;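 further: plate controls were induced DMSO wells for no effect and uninduced yeast grown without galactose for full effect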
# TIM10 inh = growth inhibitors of isogenic TIM10 control yeast, primary screen, counter-screen for tim10-1 yeast inhibitor project, luminescence, uHTS | S. cerevisiae TIM10 strain growth, BacTiter-Glo luminescence, 24 h | inhibition, % at 10 µM | 330,000 tested, 1.4% active;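 active means inhibition of 40% or more at the single tested concentration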;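 further: wild-type TIM10 isogenic control strain grown at permissive 25 °C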
# VATPase regulator = yeast V-ATPase proton pumping modulators, confirmation, S. cerevisiae, pH-sensitive GFP, second cherry-pick. S. cerevisiae pHLuorin cytosolic pH, V-ATPase proton transport. shares compounds with V-ATPase pHluor. response, % at 10 µM. AID 602197, 2012. 980 tested, 2% active; in the data active means response above about 24%;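 further: plate controls were vehicle wells for no effect and positive control wells for full effect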
# An asterisk follows results filed as active; nt = not tested or not shown. In the library only some 4.2% were active in any assay of this set; here they are far more common.
SMILES,tim23-1 inh,V-ATPase pHluor,tim10-1 inh,NALP1 inh,NALP3 yeast inh,TIM10 inh,VATPase regulator
CS(=O)(=O)N1Cc2ccccc2CC1C(=O)OCC(=O)NCc1ccccc1 (stereo not drawn),4,-2,-9,nt,2,-3,nt
CCOC(=O)Cn1c(C)nc2ccccc21,-7,3,-3,3,7,-2,-7
c1ccc(-c2nnc(-c3ccccc3)o2)cc1,-7,-1,-37,-13,33,-5,nt
COc1ccc(NC(=O)Cn2c(=O)c(C)nc3ccccc32)cc1Cl,-16,0,-9,1,-6,-12,nt
CN(Cc1c(C(=O)N/N=C/c2c(F)cccc2Cl)nnn1-c1nonc1N)C1CCCCC1,nt,4,nt,nt,nt,nt,nt
CCOC(=O)Cn1c(=O)sc2ccccc21,1,-7,-4,14,-2,-8,nt
CCc1ccc(C(C)(O)C(CN2CCOCC2)c2ccccc2)cc1 (stereo not drawn),37,0,5,18,16,20,nt
c1cnc(N2CCSCC2)nc1,11,10*,15,14,-1,17,-1
N#Cc1ccc(CSC2=NCCN2)cc1,2,2,-16,-17,7,3,nt
O=C1CSC(c2ccc(F)c(F)c2)N1c1ccccc1F (stereo not drawn),7,-1,6,7,-14,1,nt
CC(OC(=O)C1CCCCC1)C(=O)Nc1ccc(S(N)(=O)=O)cc1 (stereo not drawn),10,-5,10,nt,8,2,nt
C=CCOc1c(Br)cc(CNn2c(C)n[nH]c2=S)cc1OC,13,-4,15,-17,14,2,nt
CC1=C(C#N)CCC(=O)N1Cc1c(F)cccc1Cl,16,9,12,0,6,-6,-3
Cc1cccc(C(=O)NCC(c2ccc(F)cc2)N2CCOCC2)c1 (stereo not drawn),19,-7,7,-16,5,11,nt
Clc1ccc(Nc2ncnc3c2cnn3-c2ccccc2)cc1,1,-1,-19,nt,17,-16,nt
CCOc1ccc(-n2c(SCC(=O)NCc3ccco3)nc3c([nH]c4ccccc43)c2=O)cc1,-3,10.0*,-18,nt,12,-8,2
O=C1CCC(=O)N1Cc1c(Cl)cccc1Cl,8,-2,0,3,23,0,nt
CS(=O)(=O)N1Cc2ccccc2CC1C(=O)OCC(=O)NCCc1ccc(S(N)(=O)=O)cc1 (stereo not drawn),-6,12*,-1,nt,3,-3,1
c1cnc(N2CC[N+]3(CCCC3)CC2)nc1,8,0,4,5,7,-2,nt
CSc1ccc(/C=C(/Sc2nnc(-c3ccccc3)o2)C(=O)O)cc1,-12,0,-21,-6,5,-16,-34
CCCCCOc1ccc(C(C)(O)C(CN2CCOCC2)c2ccccc2)cc1 (stereo not drawn),25,14*,0,35,17,25,-1
CCOc1ccc(NC(=O)CN(C)C(=O)c2sc3ccccc3c2Cl)cc1OCC,6,0,-1,nt,18,-8,nt
COC(=O)Cn1c(C)nc2ccccc21,0,-2,8,-2,-9,1,nt
CCOC(=O)CC(=O)CSc1nnc2c(n1)[nH]c1ccccc12,7,-3,17,16,-8,14,-1
Cc1ccccc1OCC(=O)Nc1nnc(COc2ccccc2)s1,11,1,5,12,29,1,nt
SMILES,tim23-1 inh,V-ATPase pHluor,tim10-1 inh,NALP1 inh,NALP3 yeast inh,TIM10 inh,VATPase regulator
O=c1c2ccccc2ncn1-c1ccc(Cl)cc1,6,-4,5,9,14,-8,4
COc1cccc(NC(=O)c2ccccc2-c2ccccc2)c1,22,8.8*,21,8,4,17,-3
O=C(NC(=S)Nc1cccc(S(=O)(=O)NC2=NCCC2)c1)c1cc(-c2ccco2)nc2ccccc12,-4,13*,-5,10,4,0,-3
CSc1nc(N)c(NC(=O)c2ccc(Br)o2)c(=O)[nH]1,-1,11*,6,6,8,-5,3
COc1ccc(-c2nnc(NC(=O)c3ccccc3C)o2)cc1,15,12*,-18,6,4,-4,7
O=c1c2ccccc2ncn1Cc1ccc(Cl)cc1,6,-2,1,-7,39,-10,nt
